ATXN viability: viability counter-screen for ATXN expression inhibitors; hit rate 0.49% among 400,000; S2 cells (HEK-293 line with an ATXN2-luciferase reporter) viability, CellTiter-Fluor protease fluorescence, 24 h; Potency, µM (highest dose often 56.7 µM), most hits filed as cytotoxic; also: nearly all actives have a fitted effect of over 40% in size
Nrf2 block: inhibitors of Nrf2 signaling; A549 ARE-Fluc reporter, luciferase luminescence, 18-24 h; Potency, µM (highest dose often 46 µM), inactives show top-dose activity change, negative = inhibition, usual class: inhibitors; hit rate 2.1% among 360,000; AID 504444; also: % is scaled to controls: 0 for no effect and ±100 for the full control effect; nearly all actives have a fitted effect of over 60% in size
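Concentration-response testing used A549 ARE_Fluc cells at 5000 cells/well. Following an 18-24 h compound incubation, viability was read by fluorescence (Ex 405/Em 525) and luciferase output by luminescence.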
A549 tox: A549 cytotoxicity, counter-screen for Nrf2 inhibitors. A549 ARE-Fluc cells, CellTiter-Fluor viability, 18-24 h. Potency, µM (titrated, usually from 46 µM), inactives show top-dose activity change, negative = cytotoxicity, usual class: inhibitors. hit rate 0.16% among 390,000. AID 504648; also: % is scaled to controls: 0 for no effect and ±100 for the full control effect
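A549 ARE-Fluc cells in 5% FBS OPTI-MEM, 5000 cells/well, rested 2 h then exposed to compounds in concentration-response for 18-24 h at 37 °C. Viability by CellTiter-Fluor fluorescence (Ex 405/Em 525) after 30 min; luciferase luminescence (BugLite, 15 min, RT) read afterwards.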
ATXN2 expr inh: ATXN2 expression inhibition; HEK-293 ATXN2-luciferase reporter, luminescence, 24 h; hit rate 0.72% among 360,000; Potency, µM (highest dose often 57 µM), inactives show at the highest dose activity change, negative = inhibition, usual class: inhibitors; also: % is scaled to controls: 0 for no effect and ±100 for the full control effect; nearly all actives have a fitted effect of over 55% in size
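qHTS (up to 57 uM final) was run with 24 h compound exposure of reporter cells at 37 °C. Each well was multiplexed: SteadyGlo luminescence measured ATXN2-luciferase expression after a fluorogenic Gly-Phe-AFC viability readout (25 uM final).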
Nrf2 activator: activates Nrf2 signaling; AREc32 ARE-luciferase reporter (MCF7-derived line), luminescence, 24 h; Potency, µM (highest dose often 46.1 µM), without a hit: at the top dose activation, usual class: activators; hit rate 0.31% among 410,000; also: % of control where 0% means no effect; nearly all actives have a fitted effect of over 65% in size
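Each well held 1000 AREc32 cells, which were incubated with compound for 24 hr at 37 deg C after overnight attachment, and ARE reporter activity was quantified by firefly luciferase luminescence.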
* hit, by the source's call; i = inactive; ? = inconclusive; nt = no result shown; ! = a repeat was not active; [ ] = remark or other dose. An excerpt weighted towards active compounds, which were near 2.9% of everything screened. Calls follow the shape of the dose curve; as a rule, active = well fitted curve in the direction sought with a large enough effect; inconclusive = small, poorly fitted or top-dose-only effect, or another doubt; inactive = no such curve, though single readings can be large; an effect the other way counts as inactive or inconclusive. Potency is read from the fitted curve at half-maximal effect.

SMILES	ATXN viability	Nrf2 block	A549 tox	ATXN2 expr inh	Nrf2 activator
COc1cc2sc(-c3ccccc3OC)c(-c3ccc(OCCN4CCCCC4)cc3)c2cc1OC	25µM*	-30%	?	?	-3%
CCCCc1cc(=O)oc2cc(C)cc(OC(C)C(=O)NC(Cc3c[nH]c4ccc(O)cc34)C(=O)O)c12 (stereo unspecified)	i	-4%	0%	4%	0%
COc1cc(=O)n2c(c1C(=O)N(C)Cc1nonc1C)CCN(Cc1cc(C)c(C)cc1C)CC2	i	nt	nt	nt	nt
C=CCn1c(SCc2nc3ccccc3[nH]2)nnc1-c1ccncc1	i	8%	0%[1.84 µM]	0%	0%
CCN(CC)c1ccc(C=O)c(OC)c1	i	-22%	1%	-11%[11.3 µM]	0%
Cc1cc(Nc2cccc(C(F)(F)F)c2)nc2ccc(NC(=O)c3cccc(Cl)c3)cc12	i	26µM*	18µM*	?	-2%
CN1/C(=C\C(=O)c2cncc(Br)c2)C(C)(C)c2ccccc21	i	23µM*	-11%	-12%	1%
NC(=O)C(c1ccccn1)c1ncc(C(F)(F)F)cc1Cl (stereo unspecified)	i	-2%	5%	1%	-1%[9.22 µM]
O=C(NCCOc1ccccc1)C1Nc2ccc(C(F)(F)F)cc2C2c3ccccc3CC12 (stereo unspecified)	i	-25%	-13%	-37%	9%
O=C(CCN1C(=O)/C(=C\c2ccccc2Cl)SC1=S)N1CCN(c2ccccc2)CC1	i	-10%	1%	-3%	0%
CCc1nc2ccc(C(=O)NCCOc3ccc(OC)cc3)cn2c1N(C)Cc1ccc(N(C)C)cc1	i	nt	nt	-16%	3%
O=[N+]([O-])c1cccc(-c2csc(N/N=C/c3cccc(O)c3)n2)c1	?	18µM*	?	?	24%
Cc1ccc(CSCCC(=O)NCc2ccc(F)cc2Cl)cc1	nt	nt	29%	nt	0%
CCOc1ccc(-c2nn3c(-c4cc(-c5ccccc5)n[nH]4)nnc3s2)cc1	nt	-19%	4%	nt	nt
Cc1cc(N2CCOCC2)n2nc(C)c(-c3ccccc3)c2n1	i	nt	1%	19%	5%
CSc1ncccc1C(=O)OCc1nc2ccsc2c(=O)[nH]1	i	12%	-8%	16%	?
C=CCN(c1ccccc1)S(=O)(=O)c1cccc(C(=O)Nc2ccncc2)c1	i	?	-7%	-24%	5%
COc1ccc(S(=O)(=O)N2CCCCCC2)cc1N(C)S(=O)(=O)c1ccccc1	i	23µM*	-9%	-10%	0%
O=C(Cc1ccc(F)cc1)OCn1nnc2ccccc2c1=O	i	12%	0%	7%	4%
CNc1ccccc1C(C)(C)c1cc(-c2ccc(F)cc2)no1	i	8.2µM*	-15%	0%	-1%[9.22 µM]
Fc1ccc2[nH]c3c(NCc4ccccc4)ncnc3c2c1	i	18µM*	-14%	?	6%
Cc1ccc(S(=O)(=O)NCCCNS(=O)(=O)c2ccccc2Br)cc1	i	?	-5%	10%	-1%
CC(C)n1c(-c2ccco2)csc1=Nc1cccnc1	i	13µM*	-10%	1%	4%
O=[N+]([O-])c1cnc(Sc2ccncn2)s1	3.2µM*	-3%	-5%	nt	?
Cc1ccc(NC(=O)COc2cccc(C)c2C)cc1S(=O)(=O)N1CCCCCC1	i	26µM*	-10%	-18%	0%
SMILES	ATXN viability	Nrf2 block	A549 tox	ATXN2 expr inh	Nrf2 activator
Cc1cccc(C(=O)N[C@H](C(=O)Nc2ncc(C)s2)C(C)C)c1	i	?	-12%	8.4µM*	-1%
COc1ccc(NC(=O)c2ccccc2[N+](=O)[O-])cc1	i	?	-1%	24%	0%
N#Cc1cccc(NC(=O)c2ccc3c(c2)N(Cc2cccc(Cl)c2)C(=O)c2ccccc2S3(=O)=O)c1	nt	-21%	2%	nt	3%
O=C(/C=C/c1cccs1)c1cc(Cl)ccc1O	?	11%	-5%	6%	14µM*
COCCCNC(=S)N1CCN(c2nc(-c3ccc(Cl)cc3)cs2)CC1	i	nt	nt	nt	3%
CCn1c(CN2CCN(C)CC2)nc2cc(NC(=O)c3ccc([N+](=O)[O-])cc3)ccc21	i	4%	-2%	4%	-1%
Cn1c2ccccc2c2ccc3c(c21)C(=O)C=CC3=O	6µM*	-9%	-25%	?	6%
COc1ccc(Cl)cc1NC(=O)COC(=O)c1c(-c2ccccc2)noc1C	i	10µM*	-1%	nt	0%
COc1ccc(NC(=O)c2ccco2)cc1NC(=O)c1ccco1	i	13%	-10%	52%	3%
Cc1ccc(-n2nc3c([n+]2[O-])CCc2c-3no[n+]2[O-])cc1	?	-29%	?	?	2.2µM*
COC(=O)C1C2CC3c4[nH]c5cc(OC)ccc5c4CCN3CC2CC(OC(=O)c2cc(OC)c(OC)c(OC)c2)C1OC (stereo unspecified)	nt	nt	nt	-22%	nt
CCNc1nc(-c2sc(NC(=O)C(C)(C)C)nc2C)c(-n2cc(-c3ccccc3)nn2)s1	nt	nt	nt	14µM*	-3%
CCOC(=O)N1CCN(C(=O)c2ccc(Oc3ccc([N+](=O)[O-])cc3)cc2)CC1	i	26µM*	-9%	?	4%
CC(=C/c1ccccc1)/C=N/NC(=O)c1cnccn1	i	12%	-6%	23%	0%
CCc1ccc(OCc2ccccc2C(=O)Nc2ccc3nc(C)cc(N)c3c2)cc1	nt	nt	nt	17µM*	nt
O=C(N/N=C/C(Br)=C/c1ccccc1)c1cccs1	i	?	?	95%	10µM*
O=C(NCc1cccnc1)c1ccc(S(=O)(=O)N2CCCCC2)cc1	i	?	0%[1.84 µM]	3%	0%
CCOc1ccc(N(C)S(=O)(=O)c2ccc(C)c(C(=O)NCc3ccccc3OC)c2)cc1	i	23µM*	0%	-6%	0%
CCC(C)[C@H]1O[C@]2(C=C[C@@H]1C)C[C@@H]1C[C@@H](C/C=C(\C)[C@@H](O[C@H]3C[C@H](OC)[C@@H](O[C@H]4C[C@H](OC)[C@H](NC(C)=O)[C@H](C)O4)[C@H](C)O3)[C@@H](C)/C=C/C=C3\CO[C@@H]4[C@H](O)C(C)=C[C@@H](C(=O)O1)[C@]34O)O2 (stereo partly specified)	3.2µM*!	nt	nt	nt	nt
O=C(Nc1ccc(F)cc1)C1C(c2ccccc2)C1(Cl)Cl (stereo unspecified)	?	?	10%	?	2%

Compound activity (PubChem BioAssay)
